USP17 inh = human USP17-like deubiquitinase inhibition. A8MUK1. purified USP17, Ub-rhodamine cleavage fluorescence, 3 h. inhibition, % at 50 µM. 6.5% of 47,000 active. AID 1645855
USP30 inh = blocks human USP30 ubiquitin-rhodamine cleavage | Q70CQ3 | purified USP30, Ub-rhodamine cleavage fluorescence | inhibition, % at 25 µM | 5.3% of 47,000 active
Target sequence (Q70CQ3 whole entry, looked up): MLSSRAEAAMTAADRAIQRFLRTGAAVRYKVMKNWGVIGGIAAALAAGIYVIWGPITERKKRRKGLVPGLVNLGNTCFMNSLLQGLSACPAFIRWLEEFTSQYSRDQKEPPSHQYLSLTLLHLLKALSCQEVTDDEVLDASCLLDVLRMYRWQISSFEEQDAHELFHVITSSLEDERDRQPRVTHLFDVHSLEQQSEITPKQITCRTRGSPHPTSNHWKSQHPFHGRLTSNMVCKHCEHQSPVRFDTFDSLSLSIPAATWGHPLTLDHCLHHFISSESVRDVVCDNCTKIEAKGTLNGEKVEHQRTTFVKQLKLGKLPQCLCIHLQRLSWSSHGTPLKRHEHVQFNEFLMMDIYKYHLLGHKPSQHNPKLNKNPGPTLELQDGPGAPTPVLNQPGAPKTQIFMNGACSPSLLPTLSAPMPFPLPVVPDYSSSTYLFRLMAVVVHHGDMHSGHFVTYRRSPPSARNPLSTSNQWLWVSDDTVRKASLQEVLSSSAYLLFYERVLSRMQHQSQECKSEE
USP28 block = blocks human USP28 ubiquitin-rhodamine cleavage. purified USP28, Ub-rhodamine cleavage fluorescence, 30 min. inhibition, % at 25 µM. 3% of 47,000 active. AID 1645857
Active calls of the source: *; i = inactive; . = not tested or not shown. Shown are actives, neighbours in structure and some others; about 11% of the full set was active somewhere. Cut-off read from the data, not from the text of the source: active = inhibition above about 30%; inactive = the rest.

SMILES	USP17 inh	USP30 inh	USP28 block
COc1cccc(CNC(=O)C2CCCN(c3nc4ccccc4[nH]3)C2)c1 (centres undefined)	4	.	.
COc1ccc(CCn2c(N)c(-c3nc4ccccc4n3C)c3nc4ccccc4nc32)cc1	8	-55	-18
O=C(NCC(=O)N1CCC2(CC1)NCCc1[nH]cnc12)c1ccccc1	-7	-29	-12
Cc1cccc(C(C)C)c1NC(=O)Cn1c(COc2ccccc2)nc2ccccc21	.	22	3
COc1ccccc1NC(=O)c1cc(S(=O)(=O)NC2CCCC(C)C2C)ccc1F (centres undefined)	3	20	8
CCOc1ccc(NC(=O)CSc2nc3n[nH]c(C)c3c(=N)n2-c2ccc(OC)cc2)cc1	9	52*	11
C=C(C)[C@@H]1CC[C@]2(CO)CC[C@]3(C)[C@H](CCC4[C@@]5(C)CC[C@H](OC(C)=O)C(C)(C)C5CC[C@]43C)C12 (some centres undefined)	-4	0	-11
CC(=O)NC1CCN(C(=O)c2sc(-c3ccc(F)cc3)nc2C)CC1	9	17	3
O=C(Cn1c(=O)n(Cc2ccc(C(=O)NC3CCCC3)cc2)c(=O)c2ccccc21)c1ccc(Cl)c(Cl)c1	19	12	3
CC(=O)N1CCc2cc(S(=O)(=O)NC(C(=O)Nc3nc4ccc(C)cc4s3)C(C)C)ccc21 (centres undefined)	7	2	0
Cc1ccc(-c2c(C(=O)N3CCC4(CC3)OCCO4)nc3ccccn23)cc1	28	18	4
Cc1ccc(-c2nc(SCC(=O)c3c(N)n(C4CC4)c(=O)[nH]c3=O)n[nH]2)cc1	-64	-116	-39
O=C(CSc1nnc(NC(=O)C2CC2)s1)c1ccccc1	0	-11	-2
O=C(Nc1cccc(-c2ccc(N3CCCC3)nn2)c1)c1c(F)cccc1F	31*	2	22
Cc1cc(/C=C2\C(=N)N3N=CSC3=NC2=O)c(C)n1-c1cccc(F)c1	-29	-157	-52
CC(C)[C@@H](C(=O)O)n1c(=O)[nH]c2ccccc2c1=O	-3	0	-10
Cc1cc(NC(=O)COc2cccc(C(F)(F)F)c2)no1	48*	13	8
COc1cccc(NC(=O)c2nc3c(s2)CCNCC3)c1	8	18	18
O=C(Nc1ccc(F)cc1)c1ccccc1N1C(=O)[C@@H]2Cc3c([nH]c4ccccc34)C(c3ccc(F)cc3)N2C1=O (some centres undefined)	-72	-382	-84
CCOc1ccccc1-c1nc(-c2cn(Cc3ccc(F)cc3)nn2)no1	64*	58*	-1
COc1ccc(NC(=O)CSc2nnc(Cc3cccc4ccccc34)n2C)cc1	2	7	60*
O=C(CCCn1c(=O)c2sccc2n(Cc2ccc(F)cc2)c1=O)NCc1ccco1	29	23	6
COC(=O)c1sc([N+](=O)[O-])cc1N	.	-430	-26
Cc1ccc(-c2cnc(C3CC3)o2)cc1S(=O)(=O)Nc1ccc(F)c(Cl)c1	66*	2	29
COC(=O)c1sccc1NC(=O)c1cccs1	30*	26	11
SMILES	USP17 inh	USP30 inh	USP28 block
Cc1nn(C)cc1C(=O)N1CCC[C@@H]2NC(=O)c3ccccc3OCC/C=C/C[C@@H]21	12	16	18
Cc1ccc(NC(=O)c2nnc(C3CCCN3C(=O)C3CCC3)s2)cc1 (centres undefined)	14	33*	15
Cc1noc(C)c1CN1CC[C@H]2CO[C@H](CNc3ncccn3)[C@H]2C1	-8	.	.
CCCN1C=NS(=O)(=O)c2cc(C(=O)Nc3ccc(OC)c(Cl)c3)ccc21	51*	19	8
CCCc1nn(-c2cccc(Cl)c2)c(C)c1C(=O)O	-15	-8	-6
COc1ccccc1Nc1ncc(C(=O)N(C)Cc2ccccc2)c2ccccc12	23	-121	-18
N#Cc1c(Cl)cccc1Oc1ccc(S(=O)(=O)N2CCC(O)CC2)cc1	66*	18	17
Cc1ccc(CN2C(=O)c3cc4ccccc4n3CC2(C)C(=O)NCc2ccccc2)o1 (centres undefined)	64*	30	8
Cc1cccc(CNS(=O)(=O)c2ccc3c(c2)NC(=O)CCS3)c1	0	-1	-1
Cc1cccc(-c2cc3n(n2)CCCN(C(=O)c2ccccn2)C3)c1	-1	1	-5
COc1ccc(C(=O)N2CCN(Cc3nnnn3-c3ccc(OC)cc3)CC2)cc1	4	6	0
COc1cccc(C(=O)NCc2csc(-c3ccccc3)n2)c1	-15	-17	-4
COc1cccc(OCC(=O)Nc2ccc3c(c2)CCC(=O)N3Cc2ccccc2)c1	20	11	35*
Cc1[nH]c2c(C(=O)NCC(F)(F)F)cccc2c1C	-3	-21	0

Screens deposited in PubChem by Buhrlage Lab, Dana-Farber Cancer Institute and Novartis Institutes for BioMedical Research (Cambridge, Mass).
